An excerpt weighted towards active compounds, which were near 1.8% of everything screened.
VLA-4 inh: inhibition in a human VLA-4 binding assay; P13612; VLA-4 expressing cells, ligand binding flow cytometry; inhibition, % (about 7 µM as worked out from the volumes in the protocol); 330,000 tested, 0.2% active; AID 2557; in the data active means inhibition above about 50%
APOBEC3G inh: APOBEC3G (human) deaminase inhibition | recombinant A3G, ssDNA deamination FAM/TAMRA fluorescence | inhibition, % at 20 µM | 330,000 tested, 0.28% active | AID 493012;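 active means inhibition of at least 40% at 20 µM, with no more than 30% in the related APOBEC3A deaminase screen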;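 further: plate controls were DMSO wells with A3G for no effect and wells lacking A3G enzyme for full effect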
Target sequence (Q9HC16 whole entry, looked up): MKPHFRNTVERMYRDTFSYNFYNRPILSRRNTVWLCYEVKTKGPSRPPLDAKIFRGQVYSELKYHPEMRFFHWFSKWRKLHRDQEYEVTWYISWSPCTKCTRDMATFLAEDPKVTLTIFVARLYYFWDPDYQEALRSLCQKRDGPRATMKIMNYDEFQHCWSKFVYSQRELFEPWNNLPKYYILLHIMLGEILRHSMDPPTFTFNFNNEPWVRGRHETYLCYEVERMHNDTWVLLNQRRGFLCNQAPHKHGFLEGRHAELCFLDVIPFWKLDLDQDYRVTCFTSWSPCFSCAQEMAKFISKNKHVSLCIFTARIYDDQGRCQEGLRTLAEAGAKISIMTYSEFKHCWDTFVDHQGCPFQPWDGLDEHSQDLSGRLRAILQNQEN
APOBEC3A inh: blocks human APOBEC3A ssDNA deamination; 330,000 tested, 0.41% active; inhibition, % at 20 µM; recombinant A3A, FAM/TAMRA ssDNA deamination fluorescence; P31941;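 active means at least 40% inhibition at 20 µM here, with at most 30% in a related deaminase screen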;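 further: plate controls were A3A with DMSO for no effect and wells lacking A3A enzyme for full effect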
beta cell repl: inducers of beta-cell replication in MIN6 cells | MIN6 cells proliferation, ATPlite luminescence, 48 h; cells starved in 0.2% serum; 100% = growth in 10% serum | proliferation, % at 10 µM | 330,000 tested, 0.29% active | AID 2380;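 active means compounds whose signal lies at least 3.5 SD above the mean of all wells on their plate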;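 further: 0% = DMSO-treated cells in low-serum medium and 100% = 10% serum control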
CendR NRP1 mod: NRP-1/CendR interaction modulation; AID 602438; inhibition, % at 25 µM; FAM-RPARPAR peptide binding to NRP-1, fluorescence polarization; 360,000 tested, 0.85% active;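 active means inhibition or corrected inhibition above about 18%, plus a signal ratio from 0.5 to 1.5, limit read from the data, passing the limit was not always enough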
A3G conf: confirmation of human APOBEC3G DNA deaminase inhibitors; recombinant A3G ssDNA deaminase, UDG/FAM-TAMRA fluorescence; inhibition, % at 20 µM; 890 tested, 72% active; AID 493152; shares compounds with APOBEC3G inh;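 active means inhibition reaching a set limit in any replicate at 20 µM, the limit being 80% of the first screen's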
UDG ctr A3G: counter-screen for APOBEC3G inhibitors: E. coli UDG. inhibition, % at 20 µM. shares compounds with APOBEC3G inh. 710 tested, under 10 active. AID 504715. UDG counterscreen, FAM/TAMRA oligo fluorescence;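 active means compounds giving 40% or more inhibition at 20 µM in any one of the three replicates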;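 further: plate controls were DMSO wells with UDG and oligo for no effect and DMSO wells lacking both for full effect; inhibitors lower the FAM signal released by uracil excision and alkaline cleavage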
Target sequence (P12295 whole entry, looked up): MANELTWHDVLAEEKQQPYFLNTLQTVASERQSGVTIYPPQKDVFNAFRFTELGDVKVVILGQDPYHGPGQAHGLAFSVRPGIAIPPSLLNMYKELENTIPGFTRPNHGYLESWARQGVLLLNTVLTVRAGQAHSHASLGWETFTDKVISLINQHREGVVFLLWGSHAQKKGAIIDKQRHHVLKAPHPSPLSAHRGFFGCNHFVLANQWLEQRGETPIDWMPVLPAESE
Active calls of the source: *; i = inactive; x = no result shown; ! = not active in a repeat.

SMILES	VLA-4 inh	APOBEC3G inh	APOBEC3A inh	beta cell repl	CendR NRP1 mod	A3G conf	UDG ctr A3G
CCOC(=O)c1cc(C)[nH]c(=S)c1C#N	-8.1	63.4*	-2.9	-2.6	0.8	81.8*	5.7
O=C(O)c1ccccc1SCC(=O)N1CCOCC1	8.7	-3.3	-1.6	-1.3	4.6	x	x
CCOC(=O)c1ccc(-c2c(C)cc3oc(=O)cc(-c4ccccc4)c3c2C)cc1	x	84.0*	3.5	x	-13.9	1.6	x
Cc1cc(=O)n2[nH]c(-c3ccsc3-n3c(C)ccc3C)cc2n1	16.6	42.9*	29.1	-2.2	-50.1	43.5*	-4.9
CSCC[C@H](NC(=O)c1cccc(S(=O)(=O)N2CCCCC2)c1)c1nc2ccccc2[nH]1	7.5	-4.9	-0.7	-4.5	-7.2	x	x
Cc1ccc(NNC(=O)c2ccno2)c(C)c1	-3.3	45.6*	-5.3	-4.0	-0.1	-0.6	-5.2
CCOc1ccc(N2C(=O)CC(N(CCc3ccc(S(N)(=O)=O)cc3)C(C)=O)C2=O)cc1 (centres undefined)	9.9	-0.6	-0.3	-1.9	-0.8	x	x
CCC(C)(C)c1nnc(NC(=O)C2CCN(C(=O)c3ccco3)CC2)s1	4.5	67.3*	3.4	-6.4	14.5	80.5*	-2.3
Cc1ccc(/C=C2\C(=N)N3N=C(CC(=O)N4CCCCC4)SC3=NC2=O)cc1	-2.7	-3.3	-0.5	-0.7	-52.1	x	x
Cc1ccc(-c2csc(Nc3ccc(S(N)(=O)=O)cc3)n2)o1	-0.5	52.2*	-8.8	-3.7	-42.1	-45.5	-5.0
O=C(CCN1CCN(S(=O)(=O)c2cccc([N+](=O)[O-])c2)CC1)Nc1ccccc1F	9.3	-2.8	-1.5	-2.4	1.8	x	x
C=C1CN(CC(=O)OC)S(=O)(=O)c2ccccc21	-4.5	-11.3	-2.1	1.9	10.6	x	x
COc1cc(N=c2ssnc2Cl)c(OC)cc1Cl	3.1	66.8*	1.7	-7.2	5.4	82.5*	-2.7
O=[N+]([O-])c1ccc(N2CCN(c3ccc(O)cc3)CC2)cn1	-3.0	46.5*	1.6	0.0	16.1	13.2	x
CCOc1ccc(C(=S)NC2CCCCC2)cc1OC	12.6	58.4*	-2.0	3.7	-9.3	50.5*	4.3
COc1ccc(OC)c(/C=N/N2CCN(c3ccc(Cl)cc3)CC2)c1	-3.4	-6.8	-6.0	-1.6	-1.9	x	x
O=C1c2ccccc2C(=O)N1CCSc1ncn[nH]1	-0.6	-5.0	-3.0	0.1	-3.1	x	x
COc1cccc(OCc2cc(/C=N/NC(=O)c3ccn[nH]3)ccc2OC)c1	7.6	45.6*	1.3	-1.7	-2.2	1.0	x
CCOC(=O)c1ccc(NC(=O)c2ccc(NS(C)(=O)=O)cc2)cc1	8.8	-3.7	-2.7	-2.0	-21.0	x	x
COc1ccc(/C=N/N2C(C)CCCC2C)cc1OC (centres undefined)	-5.6	-3.7	3.0	1.4	-2.3	x	x
COc1ccc2c(COC(=O)CC3Sc4ccccc4NC3=O)cc(=O)oc2c1 (centres undefined)	0.9	0.2	8.8	-1.4	-15.1	x	x
Cc1ccc(NC(=O)C2CCCN2C(=O)NC2CCCCC2)cc1F (centres undefined)	-2.5	-11.1	-1.9	1.6	-0.8	x	x
O=C(COC(=O)c1ccc(Cl)nc1)NCCc1ccccc1	1.4	-0.4	0.3	1.4	0.8	x	x
N#CC(c1nc2ccccc2nc1N1CCCC1)S(=O)(=O)c1cccs1 (centres undefined)	i	51.1*	-2.2	-1.6	-63.7	5.1	0.1
C=CCn1c(-c2cccc(Cl)c2)n[nH]c1=S	3.8	48.5*	-4.1	1.0	0.5	86.1*	-4.2
SMILES	VLA-4 inh	APOBEC3G inh	APOBEC3A inh	beta cell repl	CendR NRP1 mod	A3G conf	UDG ctr A3G
CCC(=O)c1cn(CC(=O)Nc2ccc(F)cc2)c2ccccc12	x	x	x	x	5.6	x	x
CC1(C)O[C@@H]2[C@H](O1)[C@@H](COS(=O)(=O)O)O[C@H]2n1c(=S)[nH]c2c(=O)[nH]c(N)nc21	0.0	48.8*	-2.2	-2.7	8.7	73.5*	-2.0
COc1ccc(Cn2cc(CN3CC(N4CCCC4)CS3(=O)=O)nn2)cc1 (centres undefined)	x	x	x	x	15.8	x	x
CCOC(=O)C1CCCN(C(=O)CCCn2nnnc2CN2CCOCC2)C1 (centres undefined)	x	-4.6	-1.1	1.6	-5.0	x	x
CC(=O)C1=C(S(=O)(=O)c2ccc(C)cc2)CS(=O)(=O)C1	x	60.9*	1.8	-1.1	-0.7	78.1*	-4.5
O=C(O)c1cccc(N2C(=O)c3cccc4cccc(c34)C2=O)c1	-3.9	0.0	5.2	0.9	-5.4	x	x
CC1(C)S[C@@H]2[C@H](NC(=O)[C@H](N)c3ccccc3)C(=O)N2[C@H]1C(=O)O	-1.2	74.6*!	5.8	-1.1	-65.5	42.1*	1.4
Cc1ccc(C(=O)NNC(=O)CSc2nnc3c(n2)[nH]c2ccc(F)cc23)cc1	-13.1	56.5*	17.6	-6.0	8.1	64.3*	0.2
C=CCNC(=O)c1onc(CSc2ccccc2)c1C(=O)NCC=C	12.2	-11.1	-2.1	2.3	6.7	x	x
CC(C)c1nc2c(c(=O)n(C)c(=O)n2C)n1C	11.1	-5.0	-2.2	0.2	-1.1	x	x
COc1ccccc1-c1n[nH]c(=S)n1-c1ccccc1	-5.4	40.2*	0.7	1.4	7.7	68.6*	-2.9
Cc1cc(C(=O)NCCc2ccc(S(N)(=O)=O)cc2)c(C)o1	-0.6	-1.0	0.2	0.2	10.6	x	x
Nn1c(Cc2cccc3ccccc23)n[nH]c1=S	22.7	47.3*	-4.9	4.0	12.9	82.2*	-2.5
Nc1nc(SCC(=O)N2N=C3/C(=C/c4ccco4)CCCC3C2c2ccco2)n[nH]1 (centres undefined)	18.8	-5.3	0.1	-1.9	-25.6	x	x
C=CCn1c(CSc2nc3ccccc3s2)n[nH]c1=S	-11.6	44.6*	-3.1	-2.0	14.8	74.5*	-1.8
Cc1ccccc1Nc1nn2c(=O)c3ccc(C(=O)N4CCCC(C)C4)cc3nc2s1 (centres undefined)	x	x	x	x	-11.1	x	x
CN(C)C1(CN=Cc2cc(Cl)cc([N+](=O)[O-])c2O)CCCCC1	-6.3	2.3	16.2	-3.3	18.9	x	x
CC(=O)NC(=S)NNC(=O)C(c1ccccc1)c1ccccc1	4.7	46.1*	2.1	-3.2	17.0	41.3*	-4.3
COC(=O)/C=c1/sc2nc3ccccc3n2c1=O	-9.0	72.9*	1.3	-4.5	3.5	74.5*	-3.1
O=C(NC1CCCCCC1)C(=S)N1CCOCC1	1.0	54.3*	5.3	-3.2	-14.7	44.1*	1.1
COc1cccc2c(C)nc(Nc3nc(CSc4nnc(C)s4)cc(=O)[nH]3)nc12	19.9	41.1*	24.6	-4.3	0.9	5.1	x
COc1ccc2c(c1)NC(=O)CC(c1ccccc1)=N2	15.7	-6.7	-2.7	-2.4	-17.6	x	x
Nn1c(Cc2ccc(Br)cc2)n[nH]c1=S	-5.9	50.6*	-3.9	0.3	12.1	80.4*	-2.6
